These results are taken from PubChem BioAssay AID430 (Sanford-Burnham Center for Chemical Genomics, 2006).

About 1,100 (1.7%) of roughly 63,000 compounds were called active. Cut-off read from the data, not from the text of the source: active = cytotoxicity above about 50%; inactive = the rest. The list comes from a sample in which actives are over-represented; it also holds similar structures and randomly drawn compounds. Entries with a potency or affinity are not part of this list.

The assay can be described thus: HPDE-C7 pancreatic duct cell viability loss – fluorescence, HTS (AID 430).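 Note: cells exposed to compound for 48 hours before viability readout; 0% = vehicle and 100% = reference cytotoxic drug.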 Particulars: HPDE-C7 pancreatic duct cells viability, at 10 µM, active compounds read high.
Take `Cc1ccc(CCNC(=O)c2nnn(-c3cc(C)cc(C)c3)c2N)cc1`: the cytotoxicity was 3.4% (inactive).
Take `CC(C)c1ccc2c(c1)C(=O)NC(C)(C)C2`: the cytotoxicity is 1.8% (inactive).
With `CCN(CC)c1ccc(C2Nc3cccc4cccc(c34)N2)c(O)c1` the figure was 30.4% (inactive); with `Cc1ccc2[nH]c3c(c2c1)CCc1cn[nH]c1-3`, 43.6% (inactive).
With `COC(=O)c1ccc(C(=O)OC)c(NC(=O)c2cnc3n(c2=O)CCS3)c1` the figure was -7.2% (inactive); with `CCc1ccc(-c2nc(CN3CCC(C(=O)N4CCN(c5ccccc5)CC4)CC3)c(C)o2)cc1`, 66% (active).
To `CN(CCc1ccccn1)Cc1ccc(Cl)cc1` belongs -13.4% (inactive).
Take `Cc1cc2c(c(=O)n1CCN(C)C)C(c1ccc(Br)cc1)C(C#N)=C(N)O2` (centres undefined): the cytotoxicity was 73.4% (active).
`CCOC(=O)CC(=O)CSc1nc2c(c(C)c1C#N)CCC2`: the cytotoxicity was 52.6% (active).
With `Cc1ccc2c(c1)c1c3n2CCN(C(=O)CN2CCN(C)CC2)C3CCC1` (centres undefined) the figure was 42.4% (inactive).
With `CC(=O)N1CCN=C1SCc1ccccc1` the figure was 3% (inactive).
To `CCn1[nH]c(=O)c(=Nc2c(C)n(C)n(-c3ccccc3)c2=O)cc1-c1ccc(Cl)cc1` belongs -9.8% (inactive).
`COc1ccc(CCN2C(=O)c3[nH]nc(-c4ccccc4O)c3C2c2cccc(O)c2)cc1OC` (centres undefined): the cytotoxicity is 66% (active).
With `CCCOc1ccc(C(=O)NCCC(=O)NCCCC(=O)OCC)cc1` the figure was 1.7% (inactive); with `N#CC1=C(N)NC(SCC(=O)Nc2ccccc2)=C(C#N)C12CCCC2`, 1.6% (inactive); with `COc1ccccc1C(=O)N1CCN(C(=O)COc2cccc(C)c2)CC1`, -7.6% (inactive).
Regarding `CCOC(=O)Cc1nnc2c(Nc3ccccc3F)nc3nonc3n12`, the cytotoxicity is 61.6% (active).
For the compound `O=C(O)C1C2C=CC(C2)C1C(=O)NCc1ccoc1` (centres undefined), the cytotoxicity was -8.3% (inactive).
To `O=c1nc2n(c3ccccc13)Cc1ccccc1-2` belongs -1.4% (inactive); to `Cc1cc(-c2csc(NC(=O)c3ccc(=O)n(C)n3)n2)c(C)n1CC1CCCO1` (centres undefined), -8.1% (inactive).
With `Fc1ccc(-c2cc3nc(-c4ccccc4)cc(N4CCOCC4)n3n2)cc1` the figure was -7% (inactive); with `CCCc1[nH]nc2c1C(c1ccc(OC)cc1OC)C(C#N)=C(N)O2` (centres undefined), -5% (inactive).
To `COc1ccc(C(=O)Nc2nnc(-c3ccccc3)o2)cc1OC` belongs -9.5% (inactive); to `CCN1CCN(c2nc(-c3cccnc3)nc3ccccc23)CC1`, -27.8% (inactive); to `CC1(C)Cc2c(c(N3CCOCC3)nc3snc(Br)c23)CO1`, 5.4% (inactive).
Turning to `CCn1c2ccccc2c2cc(C3C(C#N)=C(C)NC(C)=C3C#N)ccc21`, the cytotoxicity was -2.6% (inactive).
To `COC(=O)C1=C(C)OC(N)=C(C#N)C1c1ccc(OC)c(OC)c1OC` (centres undefined) belongs -14.9% (inactive); to `COc1ccccc1N1CCN(C(=O)C2CC=CCC2C(=O)O)CC1` (centres undefined), 9.5% (inactive); to `O=C(Nc1ccc2nc(-c3ccco3)c(-c3ccco3)nc2c1)N1CCCCCC1`, 29.1% (inactive).
To `CC(=O)c1cccc(NC2c3ccccc3C(=O)N2Cc2ccc3c(c2)OCO3)c1` (centres undefined) belongs 11.4% (inactive); to `O=S(=O)(c1cccc(Cl)c1Cl)N1CCCCC1`, -8.6% (inactive).
To `Cc1nn(-c2ccccc2)c2c1C(c1ccco1)C(C#N)=C(N)O2` (centres undefined) belongs 11.5% (inactive).
For the compound `O=C(CSc1nnc(-c2cccnc2)n1Cc1ccco1)c1ccccc1`, the cytotoxicity is -18.2% (inactive).
`COC(=O)c1ccccc1S(=O)(=O)N(Cc1cc2ccc(OC)cc2[nH]c1=O)CC1CCCO1` (centres undefined): the cytotoxicity was -2% (inactive).
With `Cc1cc(C(=O)CSc2nnc(-c3ccccc3)n2C)c(C)n1C` the figure was 5.7% (inactive); with `COc1ccc(S(=O)(=O)n2nc(-c3cc(OC)c(OC)c(OC)c3)cc2N)cc1OC`, -3.7% (inactive); with `CC1=C(C(=O)Nc2ccccc2)C(c2ccco2)C(C#N)=C(SCC(=O)Nc2cccc(C)c2C)N1` (centres undefined), 67% (active).
Take `CC1=CC(c2ccccc2)n2nc(N3C(=O)c4ccccc4C3=O)nc2N1` (centres undefined): the cytotoxicity is -0.7% (inactive).
On to `COC(=O)C(C)NC(=O)C1CCCN1S(=O)(=O)c1cc(C)c(Cl)cc1C` (centres undefined), for which the cytotoxicity is 7.8% (inactive).
To `COc1cc(-c2csc(C)n2)ccc1O` belongs -29.1% (inactive).
To `COc1ccc(-c2nc(-c3cccs3)c(-c3cccs3)[nH]2)cc1O` belongs 71.6% (active); to `C=CCn1c(=O)c(C(=O)Nc2nnc(C)s2)c(O)c2ccccc21`, 7.8% (inactive).
With `CCc1ccccc1NC(=O)CN1CCC(NC(=O)COC)CC1`, the cytotoxicity was -16% (inactive).
`O=C(Cn1cc2c(n1)CCCC2)NCCc1ccccc1`: the cytotoxicity was -13% (inactive).
To `COc1ccc(C(=O)CSC2=C(C#N)C3(CCCCC3)C(C#N)=C(N)N2)cc1` belongs 22.5% (inactive); to `CC(Sc1ccc2ccccc2n1)C(=O)O` (centres undefined), 4.7% (inactive); to `CCOC(=O)C1=C(N)n2c(s/c(=C/c3ccco3)c2=O)=C(C(=O)OC)C1c1ccco1` (centres undefined), 75.9% (active).
With `CN(CCNC(=O)Cn1c(=O)sc2ccccc21)Cc1ccccc1` the figure was 10.4% (inactive); with `CCC(=O)Nc1ccc(OC)cc1OC`, -0.9% (inactive).
With `O=C(Nc1ccccc1C(F)(F)F)N1CCN(c2ccc3nnc(-c4ccc(F)cc4)n3n2)CC1` the figure was 13.1% (inactive); with `COc1ccc(C2C=C(c3ccccc3)Nc3nnnn32)cc1` (centres undefined), -3.3% (inactive).
For `CN(c1nc(-c2ccccc2)cs1)C1CCS(=O)(=O)C1` (centres undefined), the cytotoxicity was 4.5% (inactive).
To `CCOc1cccc(-c2nnc3sc(-c4ccco4)nn23)c1` belongs 21.5% (inactive).
To `O=C(NCCN1CCc2ccccc2C1)Nc1ccc(F)cc1` belongs -10.7% (inactive).
With `Oc1ccc2c(c1)oc1cc(O)ccc12` the figure was 56.4% (active); with `COc1ccc(-c2cc(C(=O)N3CCN(c4ccccn4)CC3)c3ccccc3n2)cc1`, 32% (inactive); with `Cn1c(NCc2ccco2)nc2c1c(=O)n(Cc1ccc(Cl)c(Cl)c1)c(=O)n2C`, 8% (inactive).
With `CC(C)N(Cc1ccccc1)S(=O)(=O)N(C)C`, the cytotoxicity was -7.9% (inactive).
Regarding `COc1cc(S(=O)(=O)Nc2cccnc2)ccc1F`, the cytotoxicity is -3.6% (inactive).
To `CCn1c(=O)cc(SCC(=O)Nc2ccc3c(c2)OCO3)c2ccccc21` belongs 0.7% (inactive); to `Cc1ccc(C2c3c(-c4ccccc4O)n[nH]c3C(=O)N2Cc2ccncc2)cc1` (centres undefined), -3.9% (inactive); to `Cc1cc(=O)[nH]c(SCc2nc3ccccc3s2)n1`, 57% (active).
`C(=C\CSc1nnnn1-c1ccccc1)/CSc1nnnn1-c1ccccc1`: the cytotoxicity is -4.4% (inactive).
In the case of `CCCn1c(=O)c(C(=O)Nc2cnccn2)c(O)c2ccccc21`, the cytotoxicity was -11.9% (inactive).
With `Cc1ccc(Nc2nc(C)c(CCC(C)C)c(=O)[nH]2)cc1` the figure was 7.1% (inactive).
To `Cc1ccc(Cl)cc1N1CCN(C(=O)C2CCN(c3nnc(-n4cccc4)s3)CC2)CC1` belongs 43.7% (inactive); to `Cc1nn(CCC(=O)O)c2nc(-c3cccnc3)cc(C(F)(F)F)c12`, -17.9% (inactive).
To `CCNc1ccc(C(=O)OCC)cc1NC(=O)c1cccc(S(=O)(=O)N2CCOCC2)c1` belongs 1.8% (inactive); to `COc1cccc(C(=O)/C=C/Nc2cc(C)ccc2O)c1`, 65.2% (active); to `Cc1ccccc1S(=O)(=O)Cc1ccc(C(=O)N2CCN(C3CCCCC3)CC2)o1`, -7% (inactive).
In the case of `CC(=O)Nc1c(O)n(C)c2ccccc12`, the cytotoxicity was -20.2% (inactive).
With `Cc1cccc(Cn2cnc3c(nnn3Cc3ccc(F)cc3)c2=O)c1` the figure was 1.3% (inactive).
To `Cc1cc(NC(=O)c2cc(-c3cccs3)nc3ccccc23)no1` belongs 13.3% (inactive); to `CC[C@H](C)C(=O)O[C@H]1C[C@@H](C)C=C2C=C[C@H](C)[C@H](CC[C@@H]3C[C@@H](O)CC(=O)O3)[C@H]21`, 57.6% (active).
To `COc1cc(OC)cc(C(=O)Nc2ccccc2N2CCOCC2)c1` belongs -3.9% (inactive); to `CC1=CC(C)(C)N(C(=O)c2ccc(F)cc2)c2cc3c(cc21)OCO3`, -5.1% (inactive); to `CCCCCCSC1=C(C#N)C(c2ccc(C)o2)CC(=O)N1` (centres undefined), -8% (inactive).
Take `COc1ccc(-n2nnnc2SCC(=O)NCCc2ccc(OC)c(OC)c2)cc1`: the cytotoxicity was -0.4% (inactive).
With `Cc1cc(-c2ccccc2)c2c3c(cn2n1)c(=O)n(C)c(=O)n3C` the figure was 2.6% (inactive).
To `COc1ccc(C2=CC(c3sccc3C)n3nnnc3N2)cc1` (centres undefined) belongs 12.4% (inactive); to `Cc1cc(C(=O)COC(=O)C2=COCCO2)c(C)n1-c1ccc2c(c1)OCO2`, -7.4% (inactive); to `CCN(C(=O)CSc1nc2nc(C)cc(C)n2n1)c1ccccc1`, -4% (inactive).
As to `CCOc1ccccc1CN(Cc1ccco1)S(=O)(=O)c1ccc(-n2cnnn2)c(OC)c1`, the cytotoxicity was 56.5% (active).
As to `O=S(=O)(c1ccccc1)N1CCN(Cc2ccccc2C(F)(F)F)CC1`, the cytotoxicity was -2.9% (inactive).
To `Cc1nc2sc(C(c3cccs3)N3CCC(C(N)=O)CC3)c(O)n2n1` (centres undefined) belongs -20.4% (inactive); to `Cc1cc(Cl)ccc1N=Cc1c(O)n(C)c(=O)n(C)c1=O`, -4.4% (inactive); to `CCCCOc1ccc(C(=O)N2CCCCCC2)cc1`, -14.5% (inactive).
With `CS(=O)(=O)c1ncc(Cl)c(C(=O)Nc2ccc(N3CCOCC3)cc2)n1` the figure was 72.4% (active); with `COc1cccc(CNC(=O)c2nnn(CC(=O)Nc3ccc(C)c(C)c3)c2N)c1`, 0.7% (inactive).
With `COc1ccccc1S(=O)Cc1ccc(C(=O)NC2CCCC2)o1` (centres undefined) the figure was -13.2% (inactive); with `Fc1ccccc1CSc1nnnn1-c1ccc2c(c1)OCO2`, -2% (inactive); with `CN1CCN(/C=C2\SC(=S)NC2=O)CC1`, -23.4% (inactive).
For `Cc1ccc(OCC(=O)N2CCN(C3=NS(=O)(=O)c4ccccc43)CC2)cc1`, the cytotoxicity is 0.8% (inactive).
To `O=C(CSc1n[nH]c(=O)[nH]c1=O)c1ccccc1` belongs 5% (inactive).
